This is a sample that favours compounds with a hit; in the whole collection about 4.8% have one here.
hgDAF-12 ag – activates the H. glycines DAF-12 receptor ligand-binding domain; HEK293 GAL4-hgDAF12 UAS-luciferase reporter, agonist luminescence; normalized to butyrate control; activation, % at 6.8 µM; AID 687014; actives 1.8% (n = 370,000);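 active = activation above a cutoff set at the mean of all screened compounds plus 3 SD, cut at about 10% in these data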
DAX1 inh-1 – blocks DAX1 repression of SF-1 activated StAR promoter; HEK293T StAR-luciferase reporter, SF-1/DAX-1 repression relief; inhibition, % at 6.8 µM; actives 1.1% (n = 370,000);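 active = inhibition above the mean over all tested compounds plus 3 SD, cut at about 3.6% in these data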;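 also: higher inhibition means more luminescence from relief of DAX-1 repression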
ssDAF12 agonist – activates DAF-12 receptor from parasite S. stercoralis | actives 1% (n = 370,000) | HEK293 ssDAF-12/GRIP1 lit1-tk-luc reporter, luminescence; % of 3 µM dafachronic acid response | activation, % at 6.8 µM | AID 652126;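 active = activation above the mean over all tested compounds plus 3 SD, cut at about 0.9% in these data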
DAX1 inh-2 – inhibits human nuclear receptor DAX1. actives 0.99% (n = 340,000). HEK293 Gal4-DAX1 luciferase reporter, luminescence. inhibition, % at 6.75 µM. AID 504766;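 active = inhibition above the mean over all tested compounds plus 3 SD, cut at about 4.2% in these data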;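 also: inhibition shows as a rise in luminescence from relieved DAX1 repression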
Target sequence (P51843 207-470 limits assumed): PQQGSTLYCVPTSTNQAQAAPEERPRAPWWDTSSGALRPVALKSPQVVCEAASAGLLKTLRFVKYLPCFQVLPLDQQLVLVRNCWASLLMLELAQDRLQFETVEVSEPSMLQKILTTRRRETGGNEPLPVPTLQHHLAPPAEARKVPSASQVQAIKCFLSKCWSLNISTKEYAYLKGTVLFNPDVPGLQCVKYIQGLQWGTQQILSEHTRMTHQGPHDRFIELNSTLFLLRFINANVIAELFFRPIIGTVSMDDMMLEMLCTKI
SMARCA2 activ – increases SMARCA2 function in MMTV reporter cells; activation, % at 9.1 µM; actives 1% (n = 370,000); MG213 cells, MMTV-luciferase reporter, dexamethasone, overnight; in the data active = activation above about 7.8%
hcDAF-12 act – activates DAF-12 receptor from parasite H. contortus. HEK293 hcDAF-12 lit1-tk-luc reporter, luminescence; 0% DMSO, 100% Δ7-dafachronic acid. activation, % at 6.8 µM. actives 1.4% (n = 370,000);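 active = activation above the mean of all tested compounds plus 3 SD, cut at about 5.5% in these data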
A number is an active result; i = inactive; nt = not tested or not shown.

SMILES | hgDAF-12 ag | DAX1 inh-1 | ssDAF12 agonist | DAX1 inh-2 | SMARCA2 activ | hcDAF-12 act
COCCNC(=S)N1C[C@H]2CON(C)[C@H]2C[C@H]1c1ccccc1Br | i | i | i | nt | i | i
Cc1ccc(SCC(=O)NCCc2ccccc2)cc1 | i | i | 1.7 | i | i | i
COCC(=O)N1CCC(Oc2cccc(C(=O)NCc3ccccn3)c2)CC1 | i | i | i | i | i | i
O=C(CNc1ccccc1)N/N=C/c1ccc([N+](=O)[O-])cc1 | i | i | 1.6 | i | i | i
COC(=O)[C@H](C(C)C)N(Cc1cn(Cc2ccc(C)cc2)nn1)S(=O)(=O)c1ccc(F)cc1Br | i | i | i | nt | i | i
CC(C)Sc1nnc(NC(=O)c2ccco2)s1 | i | i | 1.8 | i | i | i
Cc1ccc(-c2cc(-c3nnc(SCC(=O)N4CCOCC4)n3N)[nH]n2)cc1 | i | i | i | nt | i | i
N/C(=N\OC(=O)c1ccc(Br)cc1)c1ccccc1 | 11.9 | i | i | i | i | i
C[C@H]1C2CC(OC(=O)NCCCc3ccccc3)C(C2)[C@H]2CCCCN21 (stereo partly specified) | i | i | i | nt | i | i
C#CCN1CC(N(C)CCOC(=O)CCCc2ccccc2)CS1(=O)=O (stereo unspecified) | i | i | i | nt | i | i
Oc1ccc(/C=N/N2CCN(c3ccccn3)CC2)cc1 | i | i | i | i | i | i
CCN(CC)C(CNC(=O)CSc1nnnn1-c1c(C)cccc1C)c1ccco1 (stereo unspecified) | i | 3.6 | i | i | i | i
Cc1cc(/C(N)=N/OC(=O)Nc2ccccc2)no1 | i | i | i | nt | i | i
CN(C)c1ccc(/C=N/Nc2cccc(C(=O)O)c2)cc1 | 12 | i | i | i | i | i
CC(=O)Nc1sc2c(c1-c1nc3ccccc3s1)CCN(C(C)=O)C2 | i | nt | i | nt | nt | 6.2
CN1N=C2c3ccccc3CCC2C1c1ccc(F)cc1 (stereo unspecified) | i | i | i | nt | i | i
CCOC(=O)NC1(NC(C)C)Oc2ccccc2O1 | i | i | i | i | i | i
O=C(CSc1ccc2c(c1)OCCO2)Nc1ccc2c(c1)OCO2 | nt | nt | nt | i | nt | nt
CC(=O)c1cc(-c2ccccc2)n(CC(=O)NCc2ccc(F)cc2)c1C | i | i | i | nt | i | i
CCOc1ccc2nc(SC3CC(=O)N(c4ccc(C)cc4)C3=O)sc2c1 (stereo unspecified) | i | i | i | i | i | i
CCC(C(N)=NCCc1ccc(OC)c(OC)c1)c1ccccc1 (stereo unspecified) | i | i | i | i | i | i
O=c1c2ccccc2nc2n1CCC2 | i | i | i | i | i | i
CCOC(=O)c1sc(NC(=O)Nc2ccccc2F)nc1C | i | 3.7 | i | i | i | i
CC(C)c1ccc(N2C(=O)CC(NNC(=O)c3cccnc3)C2=O)cc1 (stereo unspecified) | i | i | i | 5.6 | i | i
COc1ccccc1N1Cc2ccc(OC)c(OC)c2C1=O | i | i | i | i | i | i
SMILES | hgDAF-12 ag | DAX1 inh-1 | ssDAF12 agonist | DAX1 inh-2 | SMARCA2 activ | hcDAF-12 act
c1ccc(C2Nc3ccccc3-c3nc4ccccc4n32)cc1 (stereo unspecified) | 10.5 | i | i | i | i | i
COc1ccc(C2/C(=C(\O)c3cccc(OC)c3)C(=O)C(=O)N2c2ccccn2)cc1 (stereo unspecified) | i | i | i | 6.8 | i | i
CCCCCCCCN1C(=O)N2Cc3ccc(C)cc3C2CS1(=O)=O (stereo unspecified) | i | i | i | nt | i | i
CCN(CC)CC(O)Cn1c(-c2cccc(Cl)c2)nc2cc(C)c(C)cc21 (stereo unspecified) | i | i | i | 4.2 | i | i
CCCCN1C(=O)/C(=C2\SC(N3CCOCC3)=NC2=O)c2ccccc21 | i | i | i | i | i | 5.9
O=C(Nc1ccc([N+](=O)[O-])cc1)c1ccccc1F | 11.6 | i | i | i | i | i
COC(=O)CCN(Cc1ccc(OC)cc1OC)S(=O)(=O)c1ccccc1Br | i | i | i | nt | i | i
COC(=O)[C@]12C[C@H](CC(=O)N3CCCCC3)C(=O)N(CCC3=CCCCC3)C1=C[C@H](COCc1ccccc1)O[C@@H]2C | i | i | i | nt | i | i
O=S1(=O)c2ccc(Br)cc2OC[C@@H](Cc2ccccc2)N1Cc1cn(CCC2OCCO2)nn1 | i | i | i | nt | i | i
CCOc1ccc(-n2c(COc3ccc(C)cc3)nnc2SCC(=O)Nc2ccc(F)c(F)c2)cc1 | i | i | i | nt | i | i
COC(=O)[C@]12C=CCN1[C@H](c1ccccc1)c1c(c3ccccc3n1S(=O)(=O)c1ccc(C)cc1)C2 | i | i | i | nt | i | i
Cc1ccc(-c2ccc(/C=N/O)o2)cc1[N+](=O)[O-] | 13 | i | i | i | i | i
CC(=O)c1cccc(OCC(=O)N(CCC2=CCCCC2)c2c(N)n(Cc3ccccc3)c(=O)[nH]c2=O)c1 | i | i | i | 4.3 | i | i
COC(=O)C1CN(CCc2ccccc2)CCS(=O)(=O)N1Cc1ccc(C(F)(F)F)cc1 (stereo unspecified) | i | i | i | nt | i | i
C/C(=N\NC(=O)c1ccoc1C)c1cccc2ccccc12 | 13 | i | i | i | i | i
Cn1cc(C(=O)N/N=C/C2=C(N3CCOCC3)C(=C/c3ccc([N+](=O)[O-])cc3)/CC2)ccc1=O | 12 | i | i | i | i | i
CCOC(=O)C1(Cc2cccc(OC)c2)CCCN(C(=O)c2ccc(OC)o2)C1 (stereo unspecified) | i | 4.3 | i | i | i | i
COc1ccc(Br)cc1Cn1nnc(C(=O)Nc2ccc3c(c2)OCCO3)c1N | i | i | i | i | i | i
CCc1ccc2oc(-c3ccc(OC)cc3)cc(=Nc3c(C)n(C)n(-c4ccccc4)c3=O)c2c1 | 17 | 6.5 | i | i | i | 9.1
O=C(O)CCc1ccc(-c2cccs2)n1NC(=O)c1cccs1 | i | i | i | 4.5 | i | i
CN(Cc1ccccc1)S(=O)(=O)c1cccc(C(=O)OCc2ccccc2)c1 | i | i | i | nt | i | i
CCC[C@H]1[C@@H](NC(=O)C#Cc2ccccc2)CC[C@@]23CCCN2C(=O)CCC[C@@H]13 | i | nt | i | nt | nt | i
O=C(N/C(=C/C=C/c1ccccc1)C(=O)N1CCOCC1)c1ccccc1Cl | i | i | i | i | i | 6.0
Cn1c(SCC(=O)NCc2ccccc2)ncc(C(=O)Nc2ccccc2)c1=O | i | i | 1.0 | i | i | i

Source: PubChem BioAssay (The Scripps Research Institute Molecular Screening Center)
